Measured values published in ChEMBL document CHEMBL3988442, “University of Dundee, Small-Polar-MMV Screening Library” (2021).
Out of some 69,000 compounds screened, about 420 (0.61%) showed an effect of 50% or more. Only a selection was taken, and strong results are over-represented in it overall.

Molecular target: T1, Histidine--tRNA ligase (Leishmania infantum) (UniProt A4I591)
T1 sequence (whole entry): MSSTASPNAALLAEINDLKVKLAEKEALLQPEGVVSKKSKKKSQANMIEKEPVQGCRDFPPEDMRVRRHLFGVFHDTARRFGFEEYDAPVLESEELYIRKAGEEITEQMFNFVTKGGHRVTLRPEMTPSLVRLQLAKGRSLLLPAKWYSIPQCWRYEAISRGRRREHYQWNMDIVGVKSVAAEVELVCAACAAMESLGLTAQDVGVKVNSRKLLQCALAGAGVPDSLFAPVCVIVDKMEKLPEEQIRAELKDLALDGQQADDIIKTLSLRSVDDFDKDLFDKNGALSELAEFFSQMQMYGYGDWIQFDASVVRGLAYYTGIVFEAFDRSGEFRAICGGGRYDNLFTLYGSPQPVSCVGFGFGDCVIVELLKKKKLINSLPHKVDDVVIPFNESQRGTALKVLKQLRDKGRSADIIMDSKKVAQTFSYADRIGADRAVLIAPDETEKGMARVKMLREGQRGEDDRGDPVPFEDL
Assay: Leishmania infantum Histidine tRNA synthetase (LdHisRS)
Assay type: functional
Design: scale not given: in the data most compounds retested in dose-response had high values
Settings: 30 µM

| SMILES | Percent Effect [%] |
| --- | --- |
| CCc1ccc(C(=O)O)cc1S(=O)(=O)Nc1ccc(=O)n(C)c1 | 21.4 |
| CCN1CCc2cc(-c3cncn3CCNC3CCS(=O)(=O)C3)ccc21 (centres undefined) | 29.6 |
| O=C1CC(c2ccc(C(=O)O)cc2)c2ncn(-c3cccc(F)c3)c2N1 (centres undefined) | 46.6 |
| Cc1cccc(CN2C[C@@H]3COC[C@]3(CNC(=O)C3CCC3)C2)c1 | 17.8 |
| Cc1occc1CN(C)C(=O)Nc1ccc(=O)n(C)c1 | 102 |
| O=C(O)c1ccccc1-c1ccc(CN2CC(c3ccncn3)C2)o1 | 29.4 |
| CS(=O)(=O)N1C[C@@H]2CC[C@H](C1)N(Cc1ccsc1)C2 | 31.2 |
| O=C1CCC(C(=O)Nc2ccc(=O)n(Cc3ccccc3Cl)c2)N1 (centres undefined) | 20.5 |
| Cn1ccc2c(-c3cc(N)nc(N4CCOCC4)n3)ccnc21 | 19.1 |
| Cc1cc(C)cc(N2CCN(Cc3cccc(CCN)c3)CC2=O)c1 | 8.2 |
| CC(C)[C@H](NC(=O)N1CCC(Cc2ccccc2)CC1)C(=O)O | -2.5 |
| CN(C)CC1CN(Cc2coc(-c3cccs3)n2)CCO1 (centres undefined) | 14.9 |
| COc1ccc(CN2C[C@@H]3OCCN(C)[C@@H]3C2)cc1 | 19.3 |
| Cc1nc(COC[C@]23COC[C@H]2CN(Cc2ccoc2)C3)cs1 | 22.6 |
| Cn1cnc2c1CCN(Cc1nc(COc3ccc(F)cc3)no1)C2 | -98.5 |
| CNC(=O)[C@@]12CCO[C@@H]1CCN(S(=O)(=O)c1cc(C)cc(C)c1)C2 | 13 |
| CCN1C[C@H]2C3(CCN(S(C)(=O)=O)CC3)CC[C@@]2(C(=O)N(C)C)C1 | 12 |
| NC[C@H]1CC[C@H](C(NC(=O)c2cccc(F)c2)c2ccccn2)CC1 (some centres undefined) | 60 |
| Cc1ccsc1C(=O)Nc1cc(Br)c(=O)n(C)c1 | 107 |
| NC1CCN(C2CCN(c3ccc(-c4ccco4)cc3)CC2)CC1 | 54.8 |
| Cc1nc([C@@H]2C[C@@H]3CCN(C(=O)c4ccnnc4)C[C@H]3O2)sc1C | 18.4 |
| c1cncc(NCCNC2CSCCSC2)c1 | 74.3 |
| Cc1nc(COC[C@@H]2CC[C@H]3[C@H](CCN3C(=O)C3CC3)O2)cs1 | 14.7 |
| CN1CCCc2cc(-c3cncn3CCNC3CCS(=O)(=O)C3)ccc21 (centres undefined) | 26.8 |
| Cc1nn(C)cc1C(=O)N1CCC(CSc2ccccc2)C1 (centres undefined) | 11 |
| CCCn1nc2c(cc1=O)CN(CC(=O)Nc1ccncc1)CC2 | 25 |
| O=C([C@H]1C[C@@H]2[C@@H](C1)OCCN2CC1CC1)N1CCCC1 | 19.3 |

| SMILES | Percent Effect [%] |
| --- | --- |
| CC(O)c1cccc(-n2c(CCC(=O)O)nc3ccccc32)c1 (centres undefined) | 40 |
| O=C1CC(c2cccc(Cl)c2)c2snc(C(=O)O)c2N1 (centres undefined) | 1.72 |
| CC(=O)Cc1c(C)nn(-c2cncc(N)c2)c1C | 64.6 |
| CC1CCCN(Cc2coc(-c3cccc(F)c3)n2)C1 (centres undefined) | 13.7 |
| N#Cc1ccc(C(=O)N2CC[C@H]3[C@H]2CCN3CC2CCOCC2)cc1 | -5.77 |
| CCn1nc2c(cc1=O)CN(CC(=O)Nc1cc(C(C)C)no1)CC2 | 21.2 |
| Nc1nc(CC(=O)N2CCCC(CCc3cccc(F)c3)C2)cc(=O)[nH]1 (centres undefined) | 78.3 |
| O=C(Cc1cnc(-c2c(Cl)cccc2Cl)s1)N1CCOCC1 | 64.8 |
| O=C(CC1=CSC2=NCCN12)N1CCCC(CCc2cccc(F)c2)C1 (centres undefined) | 28.3 |
| COCCN(C)C(=O)c1nc2c(s1)CCCN2C | 24.6 |
| O=S(=O)(c1cccnc1)N1C[C@@H]2COC[C@]2(COCC2CC2)C1 | 1.75 |
| COCCN(CC1CC1)c1nc(CCN)nc2sc(C)c(C)c12 | 32.7 |
| CC(O)CNC(=O)NCc1ccc(N2CCNC(=O)C2)cc1 (centres undefined) | 49.3 |
| Cc1occc1C(=O)N1C[C@@H](OCc2cccnc2)[C@H]2OCCC[C@@H]21 | 28.2 |
| COCc1nc(CNc2cccc(-c3nc(C)c(C)o3)c2)cs1 | 0 |
| COCCNC(=O)[C@H]1CN(Cc2scnc2C)C[C@H]2OCC[C@@H]12 | 13.3 |
| N#Cc1c(SCCN2CCCCCC2)sc2c(O)cc(O)nc12 | 24.7 |
| CN(C)C(=O)NC[C@H]1OC[C@@H]2CCN(Cc3ccoc3)C[C@@H]21 | -1.89 |
| Cn1cc(NC(=O)N2CCCC2c2ccccn2)ccc1=O (centres undefined) | 108 |
| Cc1c(CN2CCCCC2)c(O)n(CCCO)c(=O)c1C#N | 45.4 |
| O=C(c1ccco1)N1CC[C@H]2[C@H]1CCN2S(=O)(=O)C1CC1 | 5.26 |
| CS(=O)(=O)NC1CCN(C(=O)NCC2CCCO2)CC1 (centres undefined) | 11 |
| NC(=O)N1C[C@@H]2CN(C(=O)c3ccco3)C[C@@H]2C1 | 15.5 |
| COCCN1C(=O)C[C@H]2[C@H]1CCN2C(=O)c1ccc[nH]1 | 22.6 |
| CS(=O)(=O)CCn1ccc(NC(=O)Cc2cccc(Cl)c2)n1 | 15.3 |
| O=C(c1cc(-c2ccco2)nc2c(Cl)cccc12)N1CC[C@H]2CNC[C@H]21 | 40 |
| COC(=O)CN1N=C(C(=O)N2CCCC2)S(=O)(=O)c2ccccc21 | 12.2 |
